Shown are actives, neighbours in structure and some others; about 21% of the full set was active somewhere.
Shiga toxin inh: A qHTS for Small Molecule Inhibitors of Shiga Toxin | inhibition, % at 38.7 µM | AID 2315, 2010 | Vero cells, Shiga toxin protein synthesis inhibition reporter | 290,000 tested, 9.2% active; in the data active = inhibition mostly above about 28%, no sharp cut-off; inactive = mostly below about 43%
HCV inhibitor: qHTS Assay for Inhibitors of Hepatitis C Virus (HCV) | 340,000 tested, 3.4% active | Huh7.5.1 HCVcc-Cre infection, luciferase reporter, 44 h | Potency, µM (titrated, usually from 41.8 µM), hits mostly inhibitors
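Cells seeded at 1,000/well and cultured 4 h, then compounds added followed by HCVcc-Cre virus (~0.5 moi). After 44 h further culture, luciferase substrate was added, plates held 15 min at room temperature, and luminescence read for 15 sec.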
HCMV antiviral: qHTS Assay for inhibitors of the human cytomegalovirus (HCMV); HFF cells, HCMV-luciferase reporter, 72 h; active compounds read low; activity change, negative = inhibition, % at 57.5 µM; 410,000 tested, 4.5% active; AID 1259415, 2018; in the data active = activity change below about -60%; inconclusive = no clear call, values can overlap the other calls; inactive = above about -39%
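Compounds were evaluated in HFFs infected with an HCMV luciferase reporter virus (MOI 1 PFU/cell). Luciferase in lysates collected 72 h post infection served as the replication measure.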
Pf growth 96h: Primary qHTS for delayed death inhibitors of the malarial parasite plastid, 96 hour incubation. 320,000 tested, 6.9% active. P. falciparum luciferase reporter growth, 96 h. Potency, µM (series often up to 28.7 µM), hits mostly inhibitors
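Readout is luminescence from an integrated firefly luciferase in P. falciparum. Red cells, 2% hematocrit and 0.05% parasitemia final, were cultured with compound through two parasite generations (96 hours) at 37 C, 5% CO2.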
Pf growth 48h: Primary qHTS for delayed death inhibitors of the malarial parasite plastid, 48 hour incubation. P. falciparum luciferase growth in erythrocytes, 48 h. Potency, µM (top dose mostly 28.7 µM), most hits filed as inhibitors. 310,000 tested, 5.9% active. AID 504832, 2011
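Erythrocytes infected with P. falciparum carrying an integrated firefly luciferase reporter (2% hematocrit, 0.1% parasitemia final) were exposed to compounds in RPMI 1640 with 0.5% Albumax at 37 C, 5% CO2. Growth inhibition was scored as reduced luminescence.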
CHX counter: Cycloheximide Counterscreen for Small Molecule Inhibitors of Shiga Toxin; cell reporter, cycloheximide protein synthesis inhibition counterscreen; max response, %; 300,000 tested, 12% active; in the data active = max response mostly above about 13%, no sharp cut-off; inactive = mostly below about 14%; note: read at 38.3 µM for the half of the compounds with a filed dose
Of the large screens only hits and unclear results are named; the others gave an inactive call; ! = a repeat was not active. Unless noted, calls come from the whole dose curve; as a rule, active = well fitted inhibition curve with a large enough effect; inconclusive = small, poorly fitted or top-dose-only effect, or another doubt; inactive = no such curve, though single readings can be large or run the other way.

Cc1ccc(NC2=C(N3CCOCC3)C(=O)c3ccccc3C2=O)cc1	Shiga toxin inh 72, HCV inhibitor inconclusive, Pf growth 96h 2.6µM, Pf growth 48h 2.1µM, CHX counter 47
Cc1cc(OCC(=O)NCc2cccnc2)c2c3c(c(=O)oc2c1)CCCC3	HCV inhibitor 10µM, Pf growth 96h inconclusive
O=C(NCc1ccco1)c1ccc([N+](=O)[O-])o1	HCMV antiviral -66, Pf growth 96h inconclusive, Pf growth 48h inconclusive, CHX counter 12
COc1ccc([N+](=O)[O-])cc1NC(=O)c1ccc(C)o1	HCV inhibitor inconclusive, HCMV antiviral -103
COc1ccc(CN(Cc2ccco2)c2cnc(S(C)(=O)=O)nc2C(=O)Nc2ccc(F)cc2)cc1	none (no result: Shiga toxin inh, HCV inhibitor, Pf growth 96h, Pf growth 48h, CHX counter)
O=[As](O)(O)c1ccc(N=Nc2ccc(O)cc2)cc1	HCMV antiviral -79.8, Pf growth 96h 2.94µM, Pf growth 48h inconclusive
CC(=O)c1ccc(NC2=C(N3CCOCC3)C(=O)c3ccccc3C2=O)cc1	HCV inhibitor inconclusive, Pf growth 96h 0.52µM, Pf growth 48h 0.83µM
CC(=O)c1sc2c(c1N)c(=O)[nH]c(=O)n2-c1ccccc1	Pf growth 48h inconclusive
O=C(Nc1nccs1)c1ccc(S(=O)(=O)N2CCOCC2)cc1	CHX counter 15
O=C(Nc1ccc2c(c1)OCO2)C1CCCCN1S(=O)(=O)c1ccc(F)cc1 (stereo not drawn)	Pf growth 96h 9.3µM
C=CC1CN2CCC1CC2C(OC(=O)OCC)c1ccnc2ccc(OC)cc12 (stereo not drawn)	Pf growth 96h 0.757µM, Pf growth 48h 1.69µM (no result: Shiga toxin inh, HCV inhibitor, HCMV antiviral, CHX counter)
O=C(N/N=C/c1cccc(O)c1)c1ccc(COc2ccc3c(c2)CCC3)o1	Shiga toxin inh 57, CHX counter 35 (no result: Pf growth 48h)
Cc1cccc(C(=O)NCC(=O)OCC(=O)N(C)CC(=O)Nc2ccc(F)cc2)c1	none (no result: Shiga toxin inh, CHX counter)
CN(C)[C@H]1C(=O)C(C(=O)NCN2CCCC2)=C(O)[C@]2(O)C(=O)C3=C(O)c4c(O)cccc4[C@@](C)(O)[C@H]3C[C@@H]12	none (no result: Shiga toxin inh, HCV inhibitor, HCMV antiviral, CHX counter)
Oc1ccc(Cl)cc1CNc1ccccn1	Pf growth 96h 10µM, Pf growth 48h inconclusive, CHX counter 15
Cc1cccc(C(=O)OCC(=O)NC(=O)NCc2ccccc2)c1	none (no result: Shiga toxin inh, CHX counter)
C=CCC[C@H](Cc1ccc(F)cc1)C(=O)OC[C@@H](NC(=O)[C@@H](CC=C)CC(=O)N(CCO)Cc1ccccc1)C(C)(C)C	HCV inhibitor 3.16µM (no result: Shiga toxin inh, Pf growth 96h, Pf growth 48h, CHX counter)
CCc1cccc(NC(=O)CCCSc2nc3ccccc3[nH]2)c1	none
Cc1nc2ccc(NC(=O)c3cccs3)cc2s1	Shiga toxin inh 98.1, CHX counter 45.2
COC(=O)c1[nH]c2ccc(Cl)cc2c1NC(=O)C1CC1	none
c1ccc2c(c1)NCC1CCCN21 (stereo not drawn)	Pf growth 48h inconclusive
CC(CO)Nc1nc(SCc2ccccc2)nc2sc3c(c12)CCC3 (stereo not drawn)	HCV inhibitor 13µM, HCMV antiviral inconclusive, Pf growth 96h 7.4µM, Pf growth 48h inconclusive
N#Cc1nc(COc2ccc(Cl)cc2)oc1NCc1ccc2c(c1)OCO2	HCV inhibitor 10µM, Pf growth 96h 10µM (no result: Pf growth 48h)
CCCc1nc2oc3c(NCC4CCCO4)ncnc3c2c2c1COC(C)(C)C2 (stereo not drawn)	HCV inhibitor inconclusive
